{
  "source": "PubChem BioAssay AID651813",
  "about": "(National Center for Advancing Translational Sciences (NCATS), 2012)",
  "note": "Out of some 2,100 compounds screened, about 1,100 (52%) were called active. About 27% were inconclusive and are not listed. So high a share suggests a set chosen from earlier hits. Some of the results follow. Unmarked numbers belong to inactive results. The call rests on the fitted dose curve; in most records, active means well fitted inhibition curve with a large enough effect; inconclusive means small, poorly fitted or top-dose-only effect; inactive means no such curve, though single readings can be large or run the other way. Potency means the concentration at half of the fitted maximal effect.",
  "data": [
    {"molecular_target": "DNA dC->dU-editing enzyme APOBEC-3G (Homo sapiens) (UniProt Q9HC16)", "sequence (Q9HC16 whole entry, looked up)": "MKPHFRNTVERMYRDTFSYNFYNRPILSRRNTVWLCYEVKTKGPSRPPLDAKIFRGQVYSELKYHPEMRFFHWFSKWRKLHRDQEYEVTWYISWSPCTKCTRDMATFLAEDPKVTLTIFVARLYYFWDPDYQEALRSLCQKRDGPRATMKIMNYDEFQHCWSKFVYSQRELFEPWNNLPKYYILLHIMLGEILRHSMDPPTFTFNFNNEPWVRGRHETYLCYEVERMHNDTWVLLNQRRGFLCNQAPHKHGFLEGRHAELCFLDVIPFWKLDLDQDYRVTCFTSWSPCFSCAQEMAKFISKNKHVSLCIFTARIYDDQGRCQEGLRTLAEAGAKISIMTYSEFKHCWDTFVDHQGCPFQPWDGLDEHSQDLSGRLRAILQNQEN", "experiment": "qHTS for inhibitors of Vif-A3G interactions: Cherry picks counterscreen;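 further: hits raise yellow fluorescence by blocking Vif-driven A3G-eYFP degradation; nearly all actives have a fitted effect of over 70% in size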;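 on max response: max response given as percent of control signal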", "settings": "HeLa A3G-eYFP + Vif (tagged APOBEC3G with the HIV-1 protein that degrades it), eYFP fluorescence, 24 h", "procedure,_shortened": "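Readout is eYFP fluorescence (488 nm excitation, 500-530 nm emission) measured on Acumen Explorer after 24 h compound exposure, several concentrations, at 37 deg C. Cells: HeLa stably co-expressing Vif and C-terminally eYFP-tagged A3G; MG132 positive control.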", "units": {"max response": "%"}, "values": [
      {"smiles": "COc1cc(/C=N/Nc2cc(C)nc(NS(=O)(=O)c3ccccc3)n2)ccc1O", "max response": -5.07},
      {"smiles": "CC(C)OC(=O)c1cc(C(=O)c2cc(F)ccc2O)coc1=N", "Potency": "20.6 µM (active)"},
      {"smiles": "COc1cc(C(=O)NCCOc2cc(C)cc(C)c2)cc(OC)c1OC", "Potency": "3.14 µM (active)"},
      {"smiles": "CCN(CC)c1nc(C)c(C(=S)Nc2cc([N+](=O)[O-])ccc2Cl)s1", "max response": -7.53},
      {"smiles": "CN(C)c1ccc(/C=C/c2ccnc3ccccc23)cc1", "Potency": "20.6 µM (active)"},
      {"smiles": "Cc1ccc(C(=O)c2cc([N+](=O)[O-])ccc2N2CCOCC2)cc1C", "Potency": "0.994 µM (active)"},
      {"smiles": "COc1cccc(Nc2ncccc2C(=O)NCc2ccccc2)c1", "Potency": "19.8 µM (active)"},
      {"smiles": "Cc1ccc(C)c(NC(=O)N2CC=C(c3c[nH]c4ccccc34)CC2)c1", "Potency": "16.4 µM (active)"},
      {"smiles": "CNc1ccc(/C=C/c2ccnc3ccccc23)cc1", "Potency": "16.4 µM (active)"},
      {"smiles": "CC(OC(=O)/C(C#N)=C/c1ccc(N(C)C)cc1)C(=O)N(C)Cc1ccccc1", "note": "(stereo not given)", "Potency": "23.1 µM (active)"},
      {"smiles": "CN(C)c1ccc(/C=N/N(CCO)C2=NS(=O)(=O)c3ccccc32)cc1", "max response": -24.9},
      {"smiles": "COc1ccc(NC(=O)C2(C)Cc3c(-c4ccc5c(c4)OCO5)ccnc3O2)cn1", "note": "(stereo not given)", "Potency": "7.04 µM (active)"},
      {"smiles": "Cc1ccc(N2C(=O)[C@@H]3[C@H](C2=O)[C@H]2C=C(C(=O)c4ccccc4)C=CN2[C@@H]3C(=O)c2ccc(Cl)cc2)cc1", "max response": -6.73},
      {"smiles": "COc1ccc(OC)c(/C=C/c2nc3ccccc3[nH]c2=O)c1", "Potency": "7.31 µM (active)"},
      {"smiles": "CCN1CCN(c2c(/C=C3\\SC(=S)N(Cc4ccco4)C3=O)c(C)c(C#N)c(=O)n2C)CC1", "Potency": "20.6 µM (active)"},
      {"smiles": "Cc1ccc(NC(=O)c2ccc(NCC3CCCO3)c([N+](=O)[O-])c2)cc1Cl", "note": "(stereo not given)", "Potency": "20.6 µM (active)"},
      {"smiles": "CC1=CN2C(=N)/C(=C/c3ccc([N+](=O)[O-])o3)C(=O)N=C2S1", "Potency": "17.7 µM (active)"},
      {"smiles": "COc1ccc(/C=C2/CSC/C(=C/c3ccc(OC)c(OC)c3)C2=O)cc1OC", "Potency": "5.59 µM (active)"},
      {"smiles": "CCCCN1C(=O)/C(=C/C=C2/CC(C)(C)CN2C)SC1=S", "max response": 54.7},
      {"smiles": "O=C(c1[nH]c(C(F)(F)F)nc1-c1ccccc1)N1CCN(c2ccccc2)CC1", "Potency": "3.53 µM (active)"},
      {"smiles": "Cc1ccc(N=C2NC(=O)/C(=C/c3cn(C)c4ccccc34)S2)cc1C", "Potency": "17.7 µM (active)"},
      {"smiles": "C=CCN1C=CC(=C/C=C(/C#N)C(=O)OCC)C=C1", "Potency": "3.66 µM (active)"},
      {"smiles": "COc1ccc(OC)c(C2CC(=O)c3c([nH]c(C(=O)OCC4CCCO4)c3C)C2)c1", "note": "(stereo not given)", "Potency": "5.59 µM (active)"},
      {"smiles": "O=C(Cc1nc2ccccc2[nH]c1=O)c1ccc(Cl)cc1", "Potency": "1.03 µM (active)"},
      {"smiles": "CC(=O)Nc1cccc(-c2ccnc3c2CC(C)(C(=O)NCc2cccs2)O3)c1", "note": "(stereo not given)", "Potency": "3.14 µM (active)"},
      {"smiles": "O=C1Nc2ccc(Br)cc2C12NNc1ccccc1O2", "note": "(stereo not given)", "Potency": "15.8 µM (active)"},
      {"smiles": "Cc1cc(C)c2nc(SCC(=O)N3CC(=O)Nc4ccccc43)c(C#N)cc2c1", "Potency": "1.4 µM (active)"},
      {"smiles": "COc1cc(Cl)c(C)cc1Nc1nc2ccccc2nc1NS(=O)(=O)c1ccccc1", "Potency": "20.6 µM (active)"},
      {"smiles": "CCC(C)n1c(NC(=O)c2ccccc2)c(C#N)c2nc3ccccc3nc21", "note": "(stereo not given)", "Potency": "18.4 µM (active)"},
      {"smiles": "COc1ccccc1CCC(=O)Nc1ccc2c(c1)c(=O)n(C)n2Cc1ccc(F)cc1", "Potency": "17.7 µM (active)"},
      {"smiles": "CCn1c(CNC(=O)c2cc(OC)c(OC)c(OC)c2)cc2cc(C)ccc21", "max response": -10.2},
      {"smiles": "COc1cc(C(=O)Nc2ccc(C)cc2)c2ccccc2n1", "Potency": "2.5 µM (active)"},
      {"smiles": "CCCc1nc2c(C)cc(Br)cn2c1Cc1ccccc1", "max response": -5.65},
      {"smiles": "O=[N+]([O-])c1cc(-c2nc(-c3ccccc3)no2)ccc1NCc1ccco1", "Potency": "10.3 µM (active)"},
      {"smiles": "COc1ccc(/C=C/C=C2\\NC(=S)NC2=O)cc1", "max response": -11.7},
      {"smiles": "Cc1ccc(NC(=O)/C=C/c2ccc([N+](=O)[O-])s2)cc1", "Potency": "5.17 µM (active)"},
      {"smiles": "CCOC(=O)c1c(C)sc(-c2c(-c3ccccc3)[nH]c3[nH]c(=O)[nH]c(=O)c23)c1O", "Potency": "18.4 µM (active)"},
      {"smiles": "C/C(=N\\NC(N)=S)C12CC3CC(CC(C3)C1)C2", "max response": 27.9},
      {"smiles": "COc1ccc(/C=c2\\s/c(=C/C(=O)c3ccc(C)cc3)[nH]c2=O)c(OC)c1", "Potency": "20.6 µM (active)"},
      {"smiles": "CCc1ccc(CNC(=O)Cc2ccc(NC(=O)C3=C(C)OCCS3)cc2)cc1", "Potency": "0.886 µM (active)"},
      {"smiles": "COc1cc(N2CCCC2)c(OC)cc1/C=C(/C#N)c1ccc(F)cc1", "Potency": "8.2 µM (active)"},
      {"smiles": "C=CCNC(=O)C(C#N)c1nc2ccccc2nc1N1CCN(Cc2ccccc2)CC1", "note": "(stereo not given)", "max response": -10.2},
      {"smiles": "CN(C)/C=N/C1=C(C#N)C(c2cccs2)c2ccc3ccccc3c2O1", "note": "(stereo not given)", "Potency": "2.8 µM (active)"},
      {"smiles": "Cc1ccccc1N1C(=O)c2cccc3c(N(C)CCO)ccc(c23)C1=O", "Potency": "4.61 µM (active)"},
      {"smiles": "O=Cc1sc(Nc2ccccc2)nc1Cl", "Potency": "20.6 µM (active)"}
    ]}
  ]
}
